This note sets out measurements from PubChem BioAssay.

Assay [1] deals with Human papillomavirus type 1a protein E7 (residues 44-93). Briefly: HPV1a E7 fragment binders on microarrays, primary screen, biochemical, small-molecule microarray, residues 44-93, 635 nm fluorescence (AID 1108).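 Further: E7 fragment applied at 1 µg/mL in TBST for 1 h at 4 C; score combines spot fluorescence with its signal to noise ratio.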 The note with it: small-molecule microarray binding, fluorescence 635 nm; higher = more signal.
Assay [2] in a line: modulators of HCV replicon luciferase signal, primary screen, HCV replication inhibitor project, Huh7 cells, luciferase reporter (AID 1109).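 Further: huh7 hepatoma cells harbouring a luciferase neomycin HCV replicon reporter; luciferase luminescence as measure of HCV replicon replication; test concentration not given here.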 The following applies: 48 h, higher = more signal.
The target in assay [3] is Left-right determination factor 2 (Homo sapiens) (UniProt O00292). Description: LEFTY2 binders on small-molecule microarrays, primary screen, biochemical, small-molecule microarray, 635 nm fluorescence scan (AID 1110). The following applies: LEFTY2 binding, higher = more signal.
Chain of Left-right determination factor 2 (Homo sapiens) (O00292 whole entry, looked up): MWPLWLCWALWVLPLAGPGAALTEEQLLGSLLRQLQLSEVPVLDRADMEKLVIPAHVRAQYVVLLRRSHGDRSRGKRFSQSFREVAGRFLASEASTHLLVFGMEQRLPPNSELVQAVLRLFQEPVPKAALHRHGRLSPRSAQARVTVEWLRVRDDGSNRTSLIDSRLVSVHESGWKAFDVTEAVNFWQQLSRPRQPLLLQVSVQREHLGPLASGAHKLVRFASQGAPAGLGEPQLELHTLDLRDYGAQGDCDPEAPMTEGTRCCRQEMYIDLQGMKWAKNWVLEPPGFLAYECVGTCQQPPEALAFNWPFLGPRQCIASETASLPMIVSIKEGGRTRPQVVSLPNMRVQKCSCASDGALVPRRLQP
Assay [4] has as its target Calmodulin-1 (Homo sapiens) (UniProt P0DP23). Description: CALM1 binders on microarrays, EGTA buffer, profiling panel, biochemical, small-molecule microarray, Cy5-labelled CALM1 (AID 1111).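 Further: labelled calmodulin applied in Tris saline Tween buffer holding calcium plus EGTA and DTT.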 The note with it: Cy5-CALM1 binding fluorescence, higher = more signal.
For assay [5] the target is unchanged. Description: calcium-bound CALM1 binders on microarrays, profiling panel, artefact control for SMM control-protein annotation, biochemical, small-molecule microarray, Cy5-labelled CALM1, plus calcium (AID 1112).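 Further: score merges spot fluorescence with signal to noise from triplicate slides.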 The following applies: Cy5-CALM1 binding fluorescence, higher = more signal.
Assay [6] in a line: small-molecule microarray binders of probe aWnt5a, primary screen, biochemical, biotinylated probe, 635/667 nm fluorescence (AID 1113).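 Further: score merges 667 nm fluorescence intensity with signal-to-noise per printed feature.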 The following applies: higher = more signal.
Assay [7] can be described thus: small-molecule microarray binders of probe aShh, primary screen, biochemical, biotinylated probe, 635/667 nm fluorescence (AID 1114).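 Further: probe is biotin-labelled aShh protein from a stem cell growth factor screen; measures binding of labelled protein to compounds printed on the slide; score merges feature fluorescence at 667 nm with signal-to-noise.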 The note with it: higher = more signal.
Assay [8] is described as follows: small-molecule microarray binders of probe aNog, primary screen, biochemical, biotinylated probe, 635/667 nm fluorescence (AID 1115).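 Further: probe is biotinylated aNog protein used at 0.15 µg/mL for 1 h at 4 C; z-score combines 667 nm fluorescence of each spot with its signal to noise.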 The following applies: higher = more signal.
Assay [9] deals with Torsin-1A-interacting protein 1 (Homo sapiens) (UniProt Q5JTV8). Description: LAP1 binders from COS7 cell lysate, primary screen, small-molecule microarray, 635/667 nm fluorescence (AID 1116). The note with it: COS7-hLAP1 lysate binding, 635 nm fluorescence, higher = more signal.
Chain of Torsin-1A-interacting protein 1 (Homo sapiens) (Q5JTV8 whole entry, looked up): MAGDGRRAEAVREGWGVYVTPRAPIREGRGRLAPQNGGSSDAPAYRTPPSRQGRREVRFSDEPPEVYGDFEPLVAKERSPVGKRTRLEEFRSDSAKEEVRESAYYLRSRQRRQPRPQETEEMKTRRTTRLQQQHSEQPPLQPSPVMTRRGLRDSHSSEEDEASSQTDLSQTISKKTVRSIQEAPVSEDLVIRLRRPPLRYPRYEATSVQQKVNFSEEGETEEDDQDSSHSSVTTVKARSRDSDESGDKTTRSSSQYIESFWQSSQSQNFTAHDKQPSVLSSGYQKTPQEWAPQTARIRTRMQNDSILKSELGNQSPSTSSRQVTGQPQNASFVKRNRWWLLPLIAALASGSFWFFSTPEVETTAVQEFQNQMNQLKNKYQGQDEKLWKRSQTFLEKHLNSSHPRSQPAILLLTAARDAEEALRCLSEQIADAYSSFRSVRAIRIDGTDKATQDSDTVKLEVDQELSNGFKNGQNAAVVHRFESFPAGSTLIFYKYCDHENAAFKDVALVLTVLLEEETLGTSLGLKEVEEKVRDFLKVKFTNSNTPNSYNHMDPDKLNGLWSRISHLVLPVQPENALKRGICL
Assay [10] has as its target Alpha-bungarotoxin (Bungarus multicinctus) (UniProt P60615). Briefly: alpha-bungarotoxin binders on microarray, profiling panel, artefact control for SMM control protein annotation, biochemical, small-molecule microarray, Alexa647 label, 635/667 nm fluorescence (AID 1117). The following applies: alpha-BTX-A647 binding fluorescence, higher = more signal.

Chain of Alpha-bungarotoxin (Bungarus multicinctus) (P60615 whole entry, looked up): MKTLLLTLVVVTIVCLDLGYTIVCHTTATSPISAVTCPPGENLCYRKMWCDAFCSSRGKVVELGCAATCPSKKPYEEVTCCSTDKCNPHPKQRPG

Consider `C=CCOC(=O)[C@H]1[C@@H]2C(=O)O[C@@H](c3ccccc3)[C@@H](c3ccccc3)N2[C@@H](c2ccc(OCCOC(=O)[C@H]3C[C@H]4C(=O)N[C@@H](CCCC[N+](C)(C)C)C(=O)N4[C@H]3c3cccc(OCCO)c3)cc2)[C@]12C(=O)Nc1ccc(I)cc12`, for which the composite z-score was 0.62 in [1]; 0.73 in [3]; 0.727 in [4]; 0.119 in assay [5]; -0.0721 in assay [6]; -0.138 in [7]. In addition, the composite z-score in assay [8] worked out at 0.0051; in assay [9], 0.62; in [10], 0.113. The z-score in assay [2] is -1.38.
On to `COCCOC(=O)N1C(=O)[C@@]2(c3cc(C#CC4(O)CCCCCC4)ccc31)[C@H](C(=O)N1CCCCCCC1)[C@H]1C(=O)O[C@H](c3ccccc3)[C@H](c3ccccc3)N1[C@@H]2c1ccc(OCCO)cc1`, for which the composite z-score amounted to 1.33 in [1]; 1.52 in assay [3]; 2.33 in assay [4]; 1.01 in assay [5]; 1.12 in [6]; 2.59 in assay [7]. Moreover, the composite z-score in assay [8] is 2.98; in assay [9], 4.12; in assay [10] it was 2.89. The compound also showed a z-score in assay [2] of -1.74.
As for `CCOC(=O)C[C@H]1[C@H](OC(=O)c2ccccc2-c2ccccc2)[C@@H](NC(=O)c2ccc3ccccc3n2)c2cc(OCCCO)ccc2N1C(=O)c1ccc2ccccc2n1`, the composite z-score in assay [1] is 0.437; in assay [3], 0.152; in [4], -0.0654; in [5], -0.127; in assay [6], -0.174; in assay [7] it was -0.265. The composite z-score is -0.328 in assay [8], 0.358 in assay [9] and 0.567 in [10]. In assay [2], this compound had a z-score of -0.863.
With `C=CCC(OC(C)=O)[C@@H]1[C@@H](N(Cc2cc3ccccc3o2)C(=O)Cc2ccc(F)cc2)c2cc(OCCCO)ccc2N1C(=O)c1ccc2ccccc2n1` (stereo not given in full), the composite z-score was -0.221 in assay [1]; -0.139 in assay [3]; -0.408 in assay [4]; -0.12 in [5]; 0.0179 in assay [6]; -0.426 in assay [7]. For the same compound, the figures for the composite z-score in assay [8], in assay [9] and in assay [10] were 0.14, -0.103 and 0.222, respectively. Moreover, the z-score in assay [2] was determined as 0.476.
Take `COc1ccc(NN2C(C(O)c3ccco3)C=CC3C(=O)N(C4CCCCC4)C(=O)C32)cc1` (stereo not given): the composite z-score is 1.42 in [1]; 0.519 in [3]; 0.9 in [4]; 0.267 in [5]; 0.0613 in assay [6]; 0.0639 in [7]. The composite z-score in assay [8] was 0.353; in assay [9], 0.605; in assay [10], 0.916. Also, the z-score in [2] was 0.224.
As for `CCOC(=O)C1=CC[C@@H](c2cc(Cl)ccc2Cl)N(S(=O)(=O)c2ccc(C)cc2)[C@H]1c1ccc(OC)cc1`, the composite z-score was -0.157 in [1]; -0.658 in [3]; 0.379 in [4]; 0.379 in assay [5]; 0.374 in assay [6]; 0.898 in [7]. Further, the composite z-score in assay [8] was -0.412; in assay [9], 0.417; in assay [10] it was -0.369. The compound also came in with a z-score in assay [2] of -2.23.
For `CN(C)CCCCNC(=O)[C@H]1C[C@H]2C(=O)N3CCC[C@H]3C(=O)N2[C@H]1c1ccc(O)cc1`, the composite z-score in [1] is -1.11; in assay [3] it was -0.148; in assay [4] it was -0.969; in assay [5], -0.949; in [6], -0.45; in assay [7], -0.401. In addition, the values for the composite z-score in [8], in assay [9] and in [10] were 0.39, -0.206 and -1.01, respectively. Moreover, in assay [2], the z-score turned out to be 0.939.
On to `NCCCCCCNC(=O)[C@H]1C[C@H]2C(=O)N[C@@H](Cc3ccccc3)C(=O)N2[C@H]1c1ccc(O)cc1`, for which the composite z-score in assay [1] was 0.74; in assay [3], 0.338; in assay [4], 1.44; in assay [5] it was 1.17; in [6], -0.0033; in assay [7] it was -0.1. In addition, the composite z-score in assay [8] is -0.0496; in [9], 1.21; in assay [10] it was 1.55. The z-score in assay [2] was determined as 0.914.
For the compound `COc1ccc(CCNC(=O)[C@@]2(Sc3ccc(C)cc3)CC(=O)N(Cc3cc(C(F)(F)F)cc(C(F)(F)F)c3)[C@@H]2c2ccc(CO)cc2I)cc1`, the composite z-score in [1] is 1.27; in assay [3], -1.07; in assay [4], 0.435; in assay [5], -0.45; in assay [6] it was -0.0869; in assay [7], 0.23. Further, the composite z-score in assay [8] is -0.0592; in [9], 0.282; in assay [10], 1.73. The compound further gave a z-score in assay [2] of -1.89.
Consider `C=CCOC(=O)[C@@H]1[C@H]2C(=O)O[C@H](c3ccccc3)[C@H](c3ccccc3)N2[C@H](c2ccc(OCCOC(=O)[C@H]3C[C@H]4C(=O)N[C@@H](CCCCN(C)C)C(=O)N4[C@H]3c3cccc(OCCO)c3)cc2)[C@@]12C(=O)Nc1ccc(I)cc12`, for which the composite z-score in [1] was 1.42; in assay [3], 0.724; in [4], 0.993; in assay [5], -0.069; in assay [6], -0.13; in [7] it was 0.123. Also, the composite z-score in assay [8] was -0.0863; in assay [9], 1.03; in [10] it was 2.07. The same compound displayed a z-score in assay [2] of -1.14.
On to `CC(=O)NCCCC[C@@H]1NC(=O)[C@@H]2C[C@H](C(=O)O)[C@H](c3ccc(O)cc3)N2C1=O`, for which the composite z-score in assay [1] is -0.745; in [3], -2.7; in [4] it was -0.329; in assay [5] it was 0.104; in assay [6] it was -0.184; in [7] it was -0.221. Also, the composite z-score was -0.33 in assay [8], -0.998 in assay [9] and -0.371 in assay [10]. In addition, the z-score in [2] is 0.117.
Take `CC(C)(C)OC(=O)CC[C@]1(C(=O)O)N=C(c2ccc(OCCCO)cc2)O[C@H]1c1ccccc1CN=[N+]=[N-]`: the composite z-score in assay [1] is -0.391; in [3], -0.688; in assay [4] it was 0.32; in [5] it was 0.81; in assay [6], -0.136; in assay [7], 0.0668. The composite z-score in [8] is 0.718; in [9], 0.69; in [10], -0.489. The z-score in assay [2] was 0.0879.
As to `C=CCOC(=O)[C@@H]1[C@H]2C(=O)O[C@H](c3ccccc3)[C@H](c3ccccc3)N2[C@H](c2ccc(OCCOC(=O)[C@H]3C[C@H]4C(=O)N[C@@H](CCCC[N+](C)(C)C)C(=O)N4[C@H]3c3ccc(O)cc3)cc2)[C@@]12C(=O)Nc1ccc(I)cc12`, the composite z-score in assay [1] is 0.505; in assay [3] it was 1.05; in [4], 1.64; in [5] it was -0.116; in assay [6], 0.0101; in [7] it was 0.147. Besides, the composite z-score in [8] is -0.0927; in [9] it was 1.49; in [10] it was 1.89. The z-score in assay [2] was -0.908.
